Assay results taken from ChEMBL document CHEMBL1201862, “PubChem BioAssay data set” (2004).
In all, about 400,000 compounds went through this assay and about 2,100 (0.53%) were called active. Not shown: some 14% with an inconclusive outcome. No rule for the calls is given here. Only a selection was taken, and actives are over-represented in it overall.

molecular target: Ataxin-2 (Homo sapiens) (UniProt Q99700); assay: qHTS for Inhibitors of ATXN expression.; type: functional
Sequence (Q99700 whole entry): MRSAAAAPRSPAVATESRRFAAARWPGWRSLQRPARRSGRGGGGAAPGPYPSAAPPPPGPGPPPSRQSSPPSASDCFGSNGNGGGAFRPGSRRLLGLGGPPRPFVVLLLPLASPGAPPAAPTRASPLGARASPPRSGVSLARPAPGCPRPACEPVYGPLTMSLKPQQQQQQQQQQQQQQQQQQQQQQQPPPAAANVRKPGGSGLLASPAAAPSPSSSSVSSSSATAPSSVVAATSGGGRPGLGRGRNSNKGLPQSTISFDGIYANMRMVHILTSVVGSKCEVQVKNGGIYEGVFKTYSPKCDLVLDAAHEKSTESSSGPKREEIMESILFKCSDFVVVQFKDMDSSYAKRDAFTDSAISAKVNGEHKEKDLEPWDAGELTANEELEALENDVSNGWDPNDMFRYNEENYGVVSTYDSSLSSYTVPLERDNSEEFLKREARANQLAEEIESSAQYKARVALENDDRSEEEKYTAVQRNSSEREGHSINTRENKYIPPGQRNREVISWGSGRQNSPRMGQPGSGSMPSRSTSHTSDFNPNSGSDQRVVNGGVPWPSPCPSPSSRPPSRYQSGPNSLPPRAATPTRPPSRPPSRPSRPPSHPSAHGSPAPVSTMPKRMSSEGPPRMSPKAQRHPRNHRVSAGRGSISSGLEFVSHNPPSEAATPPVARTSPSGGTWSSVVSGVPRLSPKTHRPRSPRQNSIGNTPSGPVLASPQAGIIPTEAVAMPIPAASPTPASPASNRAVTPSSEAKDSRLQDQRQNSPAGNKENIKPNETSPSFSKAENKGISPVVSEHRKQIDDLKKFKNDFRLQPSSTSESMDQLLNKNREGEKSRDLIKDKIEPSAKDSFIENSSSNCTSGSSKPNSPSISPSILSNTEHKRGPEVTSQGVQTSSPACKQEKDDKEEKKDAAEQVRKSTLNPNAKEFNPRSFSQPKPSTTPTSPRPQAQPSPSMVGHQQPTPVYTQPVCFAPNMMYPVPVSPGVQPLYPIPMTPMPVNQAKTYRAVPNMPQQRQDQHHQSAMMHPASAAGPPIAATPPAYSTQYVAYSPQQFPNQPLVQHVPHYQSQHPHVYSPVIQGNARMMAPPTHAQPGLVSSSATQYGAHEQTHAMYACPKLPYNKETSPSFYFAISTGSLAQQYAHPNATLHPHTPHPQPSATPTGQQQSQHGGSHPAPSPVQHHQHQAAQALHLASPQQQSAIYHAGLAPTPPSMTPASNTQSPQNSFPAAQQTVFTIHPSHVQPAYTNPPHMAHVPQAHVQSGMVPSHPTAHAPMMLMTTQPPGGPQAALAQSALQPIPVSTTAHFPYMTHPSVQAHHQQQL

SMILES	Potency
N=C(N)Nc1nc(-c2ccccc2)c2ccccc2n1	1.41 µM (active)
O=C(CCC(=O)c1cccs1)NC1CCCCCC1	inactive
O=C(c1cc([N+](=O)[O-])cc([N+](=O)[O-])c1)N1CCN(Cc2ccc3c(c2)OCO3)CC1	inactive
COC(=O)c1cc2c(s1)-c1cc(F)ccc1OC2	inactive
O=c1oc2cc(O)ccc2cc1S(=O)(=O)c1ccccc1	inactive
O=C(Nc1ccc(Cl)cc1)c1cnn2c1NC(c1ccccc1)=CC2c1ccccc1 (stereo unspecified)	inactive
COc1ccc2nc(C)cc(N/N=C/c3cccc(OC)c3O)c2c1	35.5 µM (active)
CCCCC[C@H]1CN(C2CCCCC2)C(=O)[C@@H]1CC(=O)NCc1ccccc1	39.8 µM (active)
CCN(CC)c1ccc(C=C(c2nnnn2-c2ccccc2)c2nnnn2-c2ccccc2)cc1	inactive
CN(C)c1ccc(/C=C/c2cccc[n+]2[O-])cc1	inactive
C/C=C(\C)C(=O)OC1CC(C)(C)C[C@H]2C3=CC[C@@H]4[C@@]5(C)CCC(O[C@@H]6O[C@@H](C(=O)O)[C@@H](O)C(O[C@@H]7OC[C@H](O)[C@@H](O)[C@@H]7O[C@@H]7OC(CO)C(O)[C@@H](O)[C@@H]7O)C6O[C@@H]6OC(CO)C(O)C(O)C6O)[C@@](C)(CO)[C@@H]5CC[C@]4(C)[C@]3(C)CC(O)[C@@]12CO (stereo partly specified)	31.6 µM (active)
Nc1ccc(-c2nc(-c3ccccc3)nc3ccccc23)cc1	inactive
Cc1ccc2nc(N3C(=O)C(O)=C(C(=O)c4ccc(C)o4)C3c3cccc(O)c3)sc2c1 (stereo unspecified)	inactive
CCN(CC)C(=O)Cn1cc(C(=O)C(=O)N2CC=C(c3ccccc3)CC2)c2ccccc21	inactive
CC(=O)c1ccc(-c2cnc3c(NC=O)cc(-c4ccccc4Oc4ccccc4)cn23)cc1	inactive
COc1ccc(C2c3ccc4ccccc4c3Oc3ncn(CCCO)c(=N)c32)cc1 (stereo unspecified)	35.5 µM (active)
COc1cccc(-c2nnc(NC(=O)c3ccc(Cl)s3)o2)c1	25.1 µM (active)
Nc1cccc2c1C(=O)N(Cc1nnc(-c3ccccc3Br)o1)C2=O	inactive
Cc1ccccc1NC(=O)c1nn(C)c(C(=O)Nc2ccccc2C)c1[N+](=O)[O-]	inactive
Cc1ccc(-c2csc(N3CCN(CCCn4c(-c5ccncc5)nc5ccccc54)CC3)n2)cc1	35.5 µM (active)
COc1ccc(C2c3c(ncn(CCCO)c3=N)Oc3ccc4ccccc4c32)cc1 (stereo unspecified)	25.1 µM (active)
O=C(CSc1ncccn1)N/N=C/c1ccccc1[N+](=O)[O-]	inactive
CCc1nc(N2CCN(C(=O)CCl)CC2)c2c3c(sc2n1)CC(C)CC3 (stereo unspecified)	35.5 µM (active)

SMILES	Potency
Cc1ccc(Nc2nc(N)nc(CSc3nc4ccccc4s3)n2)cc1	39.8 µM (active)
Oc1nc2ccccc2nc1-c1c[nH]c2ccccc12	inactive
COc1ccc(-c2csc(NC(C)c3nc4cc(Cl)c(Cl)cc4n3CCCO)n2)cc1 (stereo unspecified)	39.8 µM (active)
COCCCC1CCN(C(=O)C2CCC(=O)N(CCCc3ccccc3)C2)CC1 (stereo unspecified)	inactive
Cc1cc2c(cc1C)N(C(=O)CCl)CCN2C(=O)CCl	35.5 µM (active)
Cc1ccc(Cc2c(-c3ccccc3)nc3cc(C)ccn23)cc1	22.4 µM (active)
Brc1cc(-c2ccccc2)nc(-c2ccccc2)n1	39.8 µM (active)
CCOc1ccc(CCNC(=O)CSCc2ccc(C)cc2)cc1OCC	inactive
Cc1ccc(Nc2nc(-c3ccncc3)cs2)cc1	inactive
O=C(CCc1ccccc1)NC(NC(=S)Nc1ccc(Cl)cc1)C(Cl)(Cl)Cl (stereo unspecified)	39.8 µM (active)
O=C(O)C(c1ccccc1)N1C(=O)/C(=C\c2ccc(O)c(O)c2)SC1=S (stereo unspecified)	39.8 µM (active)
COc1ccc(N(Cc2cc(O)nc3ccccc23)C(=O)CCl)cc1	39.8 µM (active)
COc1cc(/C=C2\C(=N)N3N=C(CC(=O)N4CCCCC4)SC3=NC2=O)ccc1O	inactive
Cc1ccc2[nH]c(/C(C#N)=C/c3ccc(-c4ccccc4C(=O)O)o3)nc2c1	inactive
O=C1c2ccccc2-c2ncnc3c(N4CCOCC4)cc(N4CCOCC4)c1c23	17.8 µM (active)
O=C(NCc1ccc(Cl)cc1)C1CCCN(C(=O)c2ccc(Cl)cc2)C1 (stereo unspecified)	inactive
COc1ccc2cc(CNCCOCCOCCNCc3ccc4cc(OC)ccc4c3)ccc2c1	29.9 µM (active)
CC(C)Cn1c(N)c(C(=O)NCCN2CCOCC2)c2nc3ccccc3nc21	inactive
Cc1cccn2c(=O)c3cc(C(=O)NCC4CCCO4)c(=N)n(C4CCCC4)c3nc12 (stereo unspecified)	inactive
Cc1ccnc(N2C(=O)c3cccc4c([N+](=O)[O-])ccc(c34)C2=O)c1	inactive
CN(C)c1ccc(/C=c2\c3cc([N+](=O)[O-])ccc3n3c2cc(-c2ccccc2)[n+]3C)cc1	31.6 µM (active)
CN(C)c1ccc(/C=C/C=N/Nc2nc(N3CCOCC3)nc(N3CCOCC3)n2)cc1	inactive
COc1cc(/C=C(\C#N)c2nc3ccccc3s2)ccc1OCC(=O)Nc1ccccc1	inactive

SMILES	Potency
CN(C(=O)COC(=O)c1cc2ccccc2cc1O)c1ccccc1	inactive
O=c1c2cc(F)ccc2sn1-c1ccc(F)cc1	35.5 µM (active)
O=C(Oc1ccc2ccc(=O)oc2c1)c1cccs1	inactive
Cc1n[nH]c(C)c1S(=O)(=O)N(CC(=O)NC(C)c1ccccc1)c1ccc(C(C)C)cc1 (stereo unspecified)	35.5 µM (active)
CN(C)/C=N/c1c(Br)cc(Br)c2nonc12	inactive
Cc1cc(C)c2c(N)c3ccccc3nc2n1	inactive
CCN(CC)S(=O)(=O)c1cccc(C(=O)N/N=C(\C)c2ccc(O)cc2O)c1	inactive
Cc1ccc(Nc2cc(C)nc3nc(Cc4ccc(Cl)cc4)nn23)cc1	22.4 µM (active)
N#CC(c1nc2ccccc2nc1N1CCOCC1)S(=O)(=O)c1ccccc1 (stereo unspecified)	inactive
Clc1cccc(Cc2c(-c3ccco3)nc3ccc(Cl)cn23)c1	28.2 µM (active)
CC(C)(C)NC(=O)C(c1ccc(-c2ccccc2)cc1)N(C[C@H]1CC[C@@H]([C@@H]2CC[C@H](CO)O2)O1)C(=O)c1cccc(Cl)c1 (stereo partly specified)	31.6 µM (active)
COC(=O)c1cc(NC(=O)CN2CCN(C(C)=O)CC2)cc(C(=O)OC)c1	inactive
O=C(CCSc1ccc(Br)cc1)c1ccc(O)cc1	39.8 µM (active)
CN1CCc2c(sc3c2C(=O)NC(/C=C\c2ccccc2)N3)C1 (stereo unspecified)	inactive
O=C(COC(=O)c1cc(S(=O)(=O)N2CCCCC2)ccc1N1CCOCC1)c1ccccc1Cl	inactive
CCOc1cc(CNCCCN2CCOCC2)cc(Br)c1OCC(=O)Nc1cccc(C(F)(F)F)c1	20 µM (active)
Nc1c(C(=O)N/N=C/c2ccc(F)cc2)oc2nc(-c3ccccc3)cc(-c3ccco3)c12	inactive
COC(=O)c1ccc(CO/N=C/c2ccc(OC)cc2)o1	inactive
N#Cc1cc2c(=O)n3ccccc3nc2n(CCCN2CCOCC2)c1=O	inactive
Oc1ncnc(O)c1C(c1ccc(F)cc1)c1c(O)ncnc1O	inactive
CCN(CC)c1ccc2cc(C(N)=O)c(=N)oc2c1	inactive
Cc1cc(O)c(CN(C)C)c2c1C(=O)/C(=C/c1ccco1)O2	inactive
CCOCCCn1c(=N)c(C(=O)NCC2CCCO2)cc2c(=O)n3cc(C)ccc3nc21 (stereo unspecified)	inactive

SMILES	Potency
CC(CCc1ccccc1)NC(=O)C1CCC1 (stereo unspecified)	inactive
O=C(NCC1Cc2cccc(-c3cccnc3)c2O1)c1ccc2cc[nH]c2c1 (stereo unspecified)	inactive
O=c1oc2ccccc2cc1-c1nc(-c2cccs2)cs1	inactive
CCOc1ccc(CCN2C(=O)C(=O)N([C@@H](CC(C)C)CN3CCC[C@@H]3CN3C(=O)C(=O)NC[C@@H]3Cc3ccccc3)C[C@@H]2CC(C)C)cc1	39.8 µM (active)
Cc1c(CC(=O)NCc2ccccc2)c(=O)oc2c(C)c(O)ccc12	inactive
CCN(c1ccc(N/C=C2/C(=O)N(Cc3ccc(OC)cc3)C(=O)c3ccccc32)cc1)C(C)C	inactive
Nc1ccc2[nH]c(-c3ccc(-c4nc5cc(N)ccc5[nH]4)cc3)nc2c1	inactive
COc1ccc(C(=O)Nc2nc3n(n2)C(c2ccc(F)cc2)C=C(c2ccc(Cl)cc2)N3)cc1 (stereo unspecified)	inactive
O=C(c1cnn(-c2ccccc2)c1)c1ccccc1O	inactive
CCCCC[C@H](O)/C=C/C1C(=O)C=C[C@H]1C/C=C\CCCC(=O)OC (stereo partly specified)	35.5 µM (active)
FC(F)(F)c1nnc(-c2ccccc2)nc1Sc1ccc(Cl)cc1	35.5 µM (active)
Oc1ccccc1C=NN=Cc1c(O)ccc2ccccc12	inactive
COCCCn1c(=O)/c(=C/c2ccccc2OC(C)C)s/c1=C(\C#N)C(=O)Nc1ccc(C(=O)O)cc1	inactive
CN(C)CCCN=C(S)Nc1ccc(Oc2ccccc2)cc1	inactive
CNCCCOc1ccc(C)cc1OC	inactive
COc1cccc(NC=C2C(=O)CCCC2=O)c1	inactive
COc1ccc(/C=C/C(=O)c2ccccc2)cc1Cn1nnc2ccccc21	39.8 µM (active)
Cc1cccc(C2C=C(c3ccc(C)c(C)c3)Nc3nnnn32)c1 (stereo unspecified)	inactive
Cc1ccc2nc(N3CCN(C=O)CC3)nc(-c3ccccc3)c2c1	inactive
C(=C\c1nccc2c1[nH]c1ccccc12)/c1ccccc1	inactive
Cc1nc2ccccc2c2c(N)c3ccccc3n12	inactive
CC(C)C1OC2(C)OC(=N)C1(C#N)C(C#N)(C#N)C2c1ccccc1 (stereo unspecified)	inactive
